According to PubChem BioAssay AID1159580 (chemical genetic matrix, 2015):
Among all 5,500 compounds or so, about 2,000 (36%) were called active. Another 18% or so got no clear call; they are omitted. Rule as the data show it: active = normalized growth mostly below about 0.91 (no sharp cut-off); inconclusive = no clear call, values can overlap the other calls; inactive = mostly above about 0.92. Some of the results follow.

Test: chemical genetic growth profiling, strain panel (AID 1159580);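 also: tested at 20 µM; growth read once vehicle control cultures reached saturation at 30 °C; 1 = growth at the plate median or of vehicle wells; lower values mean less growth of the strain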
Conditions: S. cerevisiae deletion strains, growth OD

Measured: normalized growth

CC1(C)CCC2(C(=O)O)CCC3(C)C(=CCC4C5(C)CCC(O)C(C)(C)C5C(O)CC43C)C2C1 (configuration not stated)
active: locus YDL005C, strain med2, stronger effect = lower value 0.246 | locus YDR069C, strain doa4, stronger effect = lower value 1.11 [resistant]
inactive: locus YAL021C, strain ccr4, stronger effect = lower value 1 | locus YAL026C, strain drs2, stronger effect = lower value 1.04 | locus YAL030W, strain snc1, stronger effect = lower value 1.03 | locus YBL061C, strain skt5, stronger effect = lower value 1.03 | locus YBR009C, strain hhf1, stronger effect = lower value 1.02 | locus YBR023C, strain chs3, stronger effect = lower value 1.04 | locus YBR171W, strain sec66, stronger effect = lower value 1.05 | locus YBR231C, strain swc5, stronger effect = lower value 1.03 | locus YBR279W, strain paf1, stronger effect = lower value 1.03 | locus YCL011C, strain gbp2, stronger effect = lower value 1.02 | locus YCL016C, strain dcc1, stronger effect = lower value 1.01 | locus YCL069W, strain vba3, stronger effect = lower value 1.03 | locus YCR088W, strain abp1, stronger effect = lower value 1.04 | locus YDL040C, strain nat1, stronger effect = lower value 1.04 | locus YDR001C, strain nth1, stronger effect = lower value 1.03 | locus YDR137W, strain rgp1, stronger effect = lower value 0.871 | locus YDR159W, strain sac3, stronger effect = lower value 1.01 | locus YDR195W, strain ref2 1.06 | locus YDR297W, strain sur2, stronger effect = lower value 1.04 | locus YDR334W, strain swr1, stronger effect = lower value 1.04 | locus YDR335W, strain msn5, stronger effect = lower value 1.01 | locus YDR392W, strain spt3, stronger effect = lower value 0.966 | locus YEL003W, strain gim4, stronger effect = lower value 1.01 | locus YEL037C, strain rad23, stronger effect = lower value 1.02 | locus YER015W, strain faa2, stronger effect = lower value 1.03 | locus YER016W, strain bim1, stronger effect = lower value 1.04 | locus YER111C, strain swi4, stronger effect = lower value 1.02 | locus YER155C, strain BEM2 (second series), stronger effect = lower value 1.03 | locus YFR010W, strain ubp6, stronger effect = lower value 1.06 | locus YGL167C, strain pmr1, stronger effect = lower value 1.05 | locus YGL173C, strain kem1, stronger effect = lower value 1.03 | locus YGL227W, strain vid30, stronger effect = lower value 1.04 | locus YGL240W, strain doc1, stronger effect = lower value 0.961 | locus YGL253W, strain hxk2, stronger effect = lower value 1.04 | locus YHR013C, strain ard1, stronger effect = lower value 1.12 | locus YHR027C, strain rpn1, stronger effect = lower value 1.04 | locus YHR142W, strain chs7, stronger effect = lower value 1.02 | locus YJL092W, strain hpr5, stronger effect = lower value 1.04 | locus YJL095W, strain BCK1 (second series), stronger effect = lower value 1.05 | locus YJL115W, strain asf1, stronger effect = lower value 1.03 | locus YJL129C, strain trk1, stronger effect = lower value 0.972 | locus YJL154C, strain vps35, stronger effect = lower value 1.02 | locus YJL164C, strain tpk1, stronger effect = lower value 1.02 | locus YJL166W, strain qcr8, stronger effect = lower value 1.02 | locus YJL187C, strain SWE1, stronger effect = lower value 1.03 | locus YKL160W, strain elf1, stronger effect = lower value 1.03 | locus YKR026C, strain gcn3, stronger effect = lower value 1.05 | locus YKR091W, strain srl3, stronger effect = lower value 1.03 | locus YLL001W, strain dnm1, stronger effect = lower value 1.02 | locus YLL026W, stronger effect = lower value 1.03 | locus YLL041C, strain sdh2, stronger effect = lower value 1.05 | locus YLR027C, strain aat2, stronger effect = lower value 1.04 | locus YLR221C, strain rsa3, stronger effect = lower value 1.03 | locus YLR258W, strain gsy2, stronger effect = lower value 1.02 | locus YLR262C, strain YPT6 (second series), stronger effect = lower value 0.938 | locus YLR320W, strain mms22, stronger effect = lower value 1.02 | locus YLR342W, strain FKS1, stronger effect = lower value 1.04 | locus YLR357W, strain rsc2, stronger effect = lower value 1.01 | locus YLR370C, strain arc18, stronger effect = lower value 1.04 | locus YLR384C, strain iki3, stronger effect = lower value 1.04 | locus YML120C, strain ndi1, stronger effect = lower value 1.02 | locus YMR058W, strain fet3, stronger effect = lower value 1.01 | locus YMR125W, strain sto1, stronger effect = lower value 1.03 | locus YMR129W, stronger effect = lower value 1.03 | locus YMR205C, strain PFK2, stronger effect = lower value 1.02 | locus YMR231W, strain pep5, stronger effect = lower value 1.02 | locus YNL071W, strain lat1, stronger effect = lower value 1.05 | locus YNL209W, strain ssb2, stronger effect = lower value 1.04 | locus YNL248C, strain rpa49, stronger effect = lower value 1.01 | locus YNL322C, strain KRE1 (second series), stronger effect = lower value 1.05 | locus YNR049C, strain mso1, stronger effect = lower value 1.04 | locus YOR001W, strain rrp6, stronger effect = lower value 0.964 | locus YOR070C, strain gyp1, stronger effect = lower value 1.03 | locus YOR080W, strain dia2, stronger effect = lower value 1.04 | locus YOR083W, strain WHI5, stronger effect = lower value 1.02 | locus YOR106W, strain vam3, stronger effect = lower value 0.901 | locus YOR265W, strain rbl2, stronger effect = lower value 1.02 | locus YOR270C, strain vph1, stronger effect = lower value 0.911 | locus YOR290C, strain snf2, stronger effect = lower value 0.991 | locus YPL051W, strain arl3, stronger effect = lower value 0.992 | locus YPL078C, strain atp4, stronger effect = lower value 1.01 | locus YPL106C, strain sse1, stronger effect = lower value 1.03 | locus YPL240C, strain hsp82, stronger effect = lower value 1.03

C[C@@H]1OC(O[C@H]2[C@H](OC(=O)[C@]34CCC(C)(C)CC3C3=CCC5[C@@]6(C)CC[C@H](OC7O[C@@H](C)[C@H](O[C@@H]8OC[C@@H](O)[C@H](O)[C@H]8O)[C@@H](O)[C@H]7O)C(C)(C)C6CC[C@@]5(C)[C@]3(C)CC4O)OC[C@H](O)[C@H]2O)[C@H](O)[C@H](O)[C@H]1O[C@@H]1O[C@H](CO)[C@@H](O)[C@H](O)[C@H]1O (some centres not stated)
active: locus YDL035C, strain GPR1, stronger effect = lower value 0.785 | locus YDL134C, strain PPH21, stronger effect = lower value 0.883 | locus YDL192W, strain arf1, stronger effect = lower value 0.825 | locus YDR162C, strain NBP2, stronger effect = lower value 0.0581 | locus YDR388W, stronger effect = lower value 0.918 | locus YER155C, strain BEM2, stronger effect = lower value 1.12 [resistant] | locus YER167W, strain BCK2, stronger effect = lower value 0.895 | locus YHR030C, strain SLT2, stronger effect = lower value 0.323 | locus YJL095W, strain BCK1, stronger effect = lower value 0.33 | locus YKL009W, strain mrt4, stronger effect = lower value 0.876 | locus YKL085W, strain MDH1 (second series), stronger effect = lower value 0.904 | locus YKL085W, strain MDH1, stronger effect = lower value 0.904 | locus YKR001C, strain vps1, stronger effect = lower value 0.721 | locus YLR371W, strain rom2, stronger effect = lower value 0.714 | locus YLR418C, strain cdc73, stronger effect = lower value 0.745 | locus YML032C, strain rad52, stronger effect = lower value 0.824 | locus YMR223W, strain ubp8, stronger effect = lower value 0.895 | locus YMR307W, strain GAS1, stronger effect = lower value 0.212 | locus YNL250W, strain rad50, stronger effect = lower value 0.891 | locus YNL298W, strain CLA4, stronger effect = lower value 0.838 | locus YNR052C, strain pop2, stronger effect = lower value 0.815 | locus YOL012C, strain htz1 2.15 [resistant] | locus YOR061W, strain CKA2, stronger effect = lower value 0.59 | locus YOR184W, strain ser1, stronger effect = lower value 0.79 | locus YPR167C, strain met16, stronger effect = lower value 0.861
inactive: locus YBR021W, strain FUR4, stronger effect = lower value 0.963 | locus YBR229C, strain ROT2, stronger effect = lower value 0.967 | locus YCL029C, strain bik1, stronger effect = lower value 1.01 | locus YDL074C, strain BRE1, stronger effect = lower value 0.885 | locus YDL101C, strain DUN1, stronger effect = lower value 0.984 | locus YDL185W, strain tfp1, stronger effect = lower value 0.974 | locus YDR101C, strain arx1, stronger effect = lower value 0.985 | locus YDR318W, strain mcm21, stronger effect = lower value 0.917 | locus YDR502C, strain sam2, stronger effect = lower value 0.936 | locus YEL061C, strain CIN8, stronger effect = lower value 0.95 | locus YER110C, stronger effect = lower value 0.996 | locus YGL078C, strain dbp3, stronger effect = lower value 0.929 | locus YGL086W, strain mad1, stronger effect = lower value 0.977 | locus YGL248W, strain PDE1, stronger effect = lower value 0.993 | locus YGR135W, strain pre9, stronger effect = lower value 0.978 | locus YGR252W, strain gcn5, stronger effect = lower value 0.934 | locus YHR079C, strain IRE1 (second series), stronger effect = lower value 0.975 | locus YHR094C, strain hxt1, stronger effect = lower value 0.982 | locus YHR129C, strain ARP1, stronger effect = lower value 0.923 | locus YHR200W, strain rpn10, stronger effect = lower value 0.974 | locus YIL066C, strain RNR3, stronger effect = lower value 0.912 | locus YIL073C, strain SPO22, stronger effect = lower value 0.936 | locus YIL125W, strain kgd1, stronger effect = lower value 0.958 | locus YIR030C, strain dcg1, stronger effect = lower value 0.969 | locus YJL134W, strain LCB3, stronger effect = lower value 1.04 | locus YJL168C, strain set2, stronger effect = lower value 1.01 | locus YJL187C, strain SWE1 (second series), stronger effect = lower value 0.925 | locus YJR043C, strain POL32, stronger effect = lower value 0.858 | locus YJR075W, strain HOC1, stronger effect = lower value 0.957 | locus YKL068W, stronger effect = lower value 0.949 | locus YLR039C, strain RIC1, stronger effect = lower value 0.842 | locus YLR058C, strain SHM2, stronger effect = lower value 0.972 | locus YLR102C, strain apc9, stronger effect = lower value 0.982 | locus YLR262C, strain YPT6, stronger effect = lower value 0.709 | locus YLR268W, strain sec22, stronger effect = lower value 0.966 | locus YLR330W, strain CHS5, stronger effect = lower value 0.993 | locus YLR342W, strain FKS1 (second series), stronger effect = lower value 0.927 | locus YML016C, strain PPZ1, stronger effect = lower value 1 | locus YML124C, strain tub3, stronger effect = lower value 0.993 | locus YMR078C, strain ctf18, stronger effect = lower value 0.987 | locus YNL067W, strain RPL9B, stronger effect = lower value 0.983 | locus YNL128W, strain TEP1, stronger effect = lower value 0.887 | locus YNL153C, strain GIM3, stronger effect = lower value 0.958 | locus YNL233W, strain BNI4, stronger effect = lower value 0.997 | locus YNL271C, strain bni1, stronger effect = lower value 1 | locus YNL307C, strain MCK1, stronger effect = lower value 0.991 | locus YOL147C, strain pex11, stronger effect = lower value 0.986 | locus YOR069W, strain VPS5, stronger effect = lower value 1.01 | locus YOR136W, strain idh2, stronger effect = lower value 0.951 | locus YOR144C, strain elg1, stronger effect = lower value 0.982 | locus YOR316C, strain cot1, stronger effect = lower value 0.984 | locus YPL055C, strain LGE1, stronger effect = lower value 0.841 | locus YPL241C, strain CIN2, stronger effect = lower value 0.989 | locus YPR119W, strain clb2, stronger effect = lower value 0.988 | locus YPR141C, strain kar3, stronger effect = lower value 0.981 | locus YPR163C, strain tif3, stronger effect = lower value 0.935 | strain wtn01, stronger effect = lower value 0.955
